For 30 molecules, Potency and activity change, negative = inhibition results are on record in PubChem BioAssay (NCATS).

Experiment [1] in a line: Primary qHTS for Huh7 cytotoxicity: counterscreen for inhibitors of MERS-S pseudotyped particle cell entry (AID 1479147). In general terms: Quantitative high-throughput screening tests each substance at several concentrations.
A short description of experiment [2]: Primary qHTS for inhibitors of MERS-S pseudo-typed particle cell entry (AID 1479149). Further: nearly all actives have a fitted effect of over 60% in size. On activity change, negative = inhibition: on the % scale 0 is the no-effect control and ±100 the full control effect.
The nature of experiment [3]: Primary qHTS for Vero E6 cytotoxicity: counterscreen for inhibitors of SARS-S pseudo-typed particle cell entry (AID 1479150).
A short description of experiment [4]: Cytotoxicity counterscreen for inhibitors of SARS-CoV-2 cell entry (AID 1645845). Further: nearly all actives have a fitted effect of over 50% in size. A digest of the protocol:
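Expi293F/hACE2 cells seeded overnight; cpd pin-transferred in DMSO, 1 h preincubation, + media, 48 h 37 C 5% CO2; ATPLite 1step luminescence; normalized to cells and no cells.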
For orientation: The purpose of a counterscreen is to sort out artefacts and off-target activity.

The nature of experiment [5]: Primary qHTS to identify inhibitors of SARS-CoV-2 cell entry (AID 1645846). Further: nearly all actives have a fitted effect of over 45% in size. The settings on record: activity change, negative = inhibition: at 57.1 µM (top of the series) unless noted. A digest of the protocol: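 HEK293 cells stably expressing human ACE2, pre-treated 1 h with compound, then infected with MLV particles pseudotyped with Wuhan-Hu-1 spike (C-terminal 19-aa truncation). Luciferase luminescence after 48 h at 37 °C, normalised to spike PP and bald PP.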

“And” between values parts separate entries of the source, which are not always exact repeats. Identical values can stand only once. Results filed as inconclusive are left out. The source made the active and inactive calls. The call rests on the fitted dose curve.

For `CN(C)CCOC(C)(c1ccccc1)c1ccccn1` (stereo not given), the Potency entry in experiment [1], in experiment [2], in experiment [3] and in experiment [4] was “inactive” each time. The activity change, negative = inhibition in experiment [5] is 2.27%.

`COc1cc2c(cc1OC)[C@@H]1CC(=O)[C@@H](CC(C)C)CN1CC2`: the Potency result in experiment [1], in experiment [2], in experiment [3], in experiment [4] and in experiment [5] was “inactive” throughout.

With `O=C1OCCN1/N=C/c1ccc([N+](=O)[O-])o1`, the Potency result in experiment [1], in experiment [2], in experiment [3], in experiment [4] and in experiment [5] was “inactive” each time.

Take `C1N2CN3CN1CN(C2)C3`: the Potency result in experiment [1], in experiment [2], in experiment [3], in experiment [4] and in experiment [5] was “inactive” each time.

Consider `OC(Cn1cncn1)(Cn1cncn1)c1ccc(F)cc1F`, for which the Potency entry in experiment [1], in experiment [2], in experiment [3] and in experiment [4] was “inactive” each time. For the same molecule, in experiment [5], the activity change, negative = inhibition was -13.6% and -9.57%.

Take `CCCNC(=O)NS(=O)(=O)c1ccc(Cl)cc1`: the Potency entry in experiment [1], in experiment [2], in experiment [3], in experiment [4] and in experiment [5] was “inactive” throughout.

Regarding `Nc1nc2c(ncn2COC(CO)CO)c(=O)[nH]1`, the Potency entry in experiment [1], in experiment [2], in experiment [3] and in experiment [4] was “inactive” in each case. Also, the activity change, negative = inhibition in experiment [5] is -11.4% and -3.55%.

With `N=c1nc(N2CCCCC2)cc(N)n1O`, the Potency result in experiment [1], in experiment [2], in experiment [3] and in experiment [4] was “inactive” each time. In addition, in experiment [5], the activity change, negative = inhibition was -11.3%.

As for `Nc1cccc2c1CN(C1CCC(=O)NC1=O)C2=O` (stereo not given), the Potency entry in experiment [1], in experiment [2], in experiment [3], in experiment [4] and in experiment [5] was “inactive” each time.

For the molecule `CCCCNC(=O)NS(=O)(=O)c1ccc(C)cc1`, the Potency result in experiment [1], in experiment [2], in experiment [3], in experiment [4] and in experiment [5] was “inactive” each time.

For the molecule `C[C@@H](O)[C@H]1C(=O)N2C(C(=O)O)=C(S[C@@H]3CN[C@H](CNS(N)(=O)=O)C3)[C@H](C)[C@H]12`, the Potency entry in experiment [1], in experiment [2], in experiment [3] and in experiment [4] was “inactive” throughout. Further, the activity change, negative = inhibition in experiment [5] was -25.7%.

For the molecule `O=C1N=C(O)CN1/N=C/c1ccc(-c2ccc([N+](=O)[O-])cc2)o1`, the Potency entry in experiment [1], in experiment [2], in experiment [3], in experiment [4] and in experiment [5] was “inactive” in each case.

Regarding `CC[C@@H](CO)NCCN[C@@H](CC)CO`, the Potency result in experiment [1], in experiment [2], in experiment [3] and in experiment [4] was “inactive” each time. Also, in experiment [5], the activity change, negative = inhibition is -13.9%.

On to `CC(C)(C(=O)O)c1ccc(C(O)CCCN2CCC(C(O)(c3ccccc3)c3ccccc3)CC2)cc1` (stereo not given), for which the Potency entry in experiment [1], in experiment [2], in experiment [3], in experiment [4] and in experiment [5] was “inactive” in each case.

With `CCOC(=O)Nc1ccc2c(c1)N(C(=O)CCN1CCOCC1)c1ccccc1S2`, the Potency result in experiment [1], in experiment [2], in experiment [3] and in experiment [4] was “inactive” in each case. In addition, the activity change, negative = inhibition in experiment [5] was -15.7%.

`NC(=Nc1ccccc1)Nc1ccccc1`: the Potency result in experiment [1], in experiment [2], in experiment [3] and in experiment [4] was “inactive” each time. Moreover, in experiment [5], the activity change, negative = inhibition is 1.43%.

In the case of `C[C@H]1O[C@H](O[C@H]2[C@H](O)[C@@H](O)[C@@H](O[C@H]3[C@H](O)[C@@H](O)[C@H](O)O[C@@H]3CO)O[C@@H]2CO)[C@H](O)[C@@H](O)[C@@H]1N[C@H]1C=C(CO)[C@@H](O)[C@H](O)[C@H]1O`, the Potency entry in experiment [1], in experiment [2], in experiment [3], in experiment [4] and in experiment [5] was “inactive” each time.

In the case of `CN(C)/N=N/c1nc[nH]c1C(N)=O`, the Potency entry in experiment [1], in experiment [2], in experiment [3], in experiment [4] and in experiment [5] was “inactive” throughout.

For `CC1(C)O[C@@H]2[C@@H](CO[C@@]3(COS(N)(=O)=O)OC(C)(C)O[C@@H]23)O1`, the Potency result in experiment [1], in experiment [2], in experiment [3] and in experiment [4] was “inactive” throughout. Moreover, in experiment [5], the activity change, negative = inhibition is -8%.

`CC(c1cc2ccccc2s1)N(O)C(N)=O` (stereo not given): the Potency result in experiment [1], in experiment [2], in experiment [3] and in experiment [4] was “inactive” each time. Also, the activity change, negative = inhibition in experiment [5] was 4.54% and -93%.

Turning to `O=C(O)COCCN1CCN(C(c2ccccc2)c2ccc(Cl)cc2)CC1` (stereo not given), the Potency result in experiment [1], in experiment [2], in experiment [3] and in experiment [4] was “inactive” in each case. Further, the activity change, negative = inhibition in experiment [5] was -14.4%.

Consider `COCCCC/C(=N\OCCN)c1ccc(C(F)(F)F)cc1`, for which the Potency result in experiment [1], in experiment [2], in experiment [3] and in experiment [4] was “inactive” throughout. In addition, in experiment [5], the activity change, negative = inhibition was determined as 2.14%.

Regarding `Cc1ccc(S(=O)(=O)NC(=O)NN2CCCCCC2)cc1`, the Potency result in experiment [1], in experiment [2], in experiment [3] and in experiment [4] was “inactive” throughout. For the same molecule, the activity change, negative = inhibition in experiment [5] was 2.93%.

For `CC(N)C12CC3CC(CC(C3)C1)C2` (stereo not given), the Potency result in experiment [1], in experiment [2], in experiment [3] and in experiment [4] was “inactive” in each case. Further, the activity change, negative = inhibition in experiment [5] is -7.42%.

Consider `COc1ccc([C@@H]2Sc3ccccc3N(CCN(C)C)C(=O)[C@@H]2OC(C)=O)cc1`, for which the Potency result in experiment [1], in experiment [2], in experiment [3] and in experiment [4] was “inactive” throughout. Further, the activity change, negative = inhibition in experiment [5] was -17.1% and -9.97%.

On to `NC(=O)N1c2ccccc2CC(=O)c2ccccc21`, for which the Potency result in experiment [1], in experiment [2], in experiment [3], in experiment [4] and in experiment [5] was “inactive” throughout.

Take `NS(=O)(=O)c1cc2c(cc1Cl)NC=NS2(=O)=O`: the Potency entry in experiment [1], in experiment [2], in experiment [3], in experiment [4] and in experiment [5] was “inactive” each time.

For `Cc1cccc(Nc2ccccc2C(=O)O)c1C`, the Potency entry in experiment [1], in experiment [2], in experiment [3], in experiment [4] and in experiment [5] was “inactive” in each case.

As to `CCOc1ccccc1OCCN[C@H](C)Cc1ccc(OC)c(S(N)(=O)=O)c1`, the Potency result in experiment [1], in experiment [2], in experiment [3] and in experiment [4] was “inactive” in each case. Also, the activity change, negative = inhibition in experiment [5] is -21.5%.

As for `CN(C)c1cc(NC(=O)CNC(C)(C)C)c(O)c2c1C[C@@H]1C[C@H]3[C@H](N(C)C)C(=O)C(C(N)=O)=C(O)[C@@]3(O)C(=O)C1=C2O`, the Potency entry in experiment [1], in experiment [2], in experiment [3] and in experiment [4] was “inactive” throughout. In addition, the activity change, negative = inhibition in experiment [5] was -25.4%.
